CR mimetic SO: reduction of superoxide in aged yeast, primary screen, HTS; 330,000 compounds, 0.18% hits; superoxide response (% of plate mean), % at 10 µM; AID 2690, 2010; S. cerevisiae aged cells, superoxide DHE fluorescence; hits give low values;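 active = superoxide response under a set limit, about three screen SD below normal, cut at about 65% in these data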;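 also: yeast aged for seven days with compound at 30 °C before DHE staining; 100% = average MFI of all compound-treated wells on the plate with controls excluded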
APOBEC3A inh: APOBEC3A ssDNA deaminase inhibitors, primary screen, selectivity assay for APOBEC3G inhibitor project, biochemical, FAM/TAMRA oligo cleavage fluorescence. 330,000 compounds, 0.41% hits. DNA dC->dU-editing enzyme APOBEC-3A (Homo sapiens), P31941. AID 493011, 2011. recombinant A3A, FAM/TAMRA ssDNA deamination fluorescence. inhibition, % at 20 µM;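 active = at least 40% inhibition at 20 µM here, with at most 30% in a related deaminase screen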;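 also: plate controls were A3A with DMSO for no effect and wells lacking A3A enzyme for full effect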
Target sequence (P31941 whole entry, looked up): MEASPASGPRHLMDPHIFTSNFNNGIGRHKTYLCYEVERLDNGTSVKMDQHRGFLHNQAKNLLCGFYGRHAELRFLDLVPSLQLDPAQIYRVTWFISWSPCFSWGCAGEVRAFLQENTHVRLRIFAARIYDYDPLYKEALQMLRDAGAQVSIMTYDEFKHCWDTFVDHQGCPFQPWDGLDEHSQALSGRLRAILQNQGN
APOBEC3G inh: APOBEC3G DNA deaminase inhibitors, primary screen, biochemical, fluorescence, single-stranded DNA substrate, uHTS; DNA dC->dU-editing enzyme APOBEC-3G (Homo sapiens), Q9HC16; recombinant A3G, ssDNA deamination FAM/TAMRA fluorescence; inhibition, % at 20 µM; 330,000 compounds, 0.28% hits;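 active = inhibition of at least 40% at 20 µM, with no more than 30% in the related APOBEC3A deaminase screen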;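 also: plate controls were DMSO wells with A3G for no effect and wells lacking A3G enzyme for full effect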
Target sequence (Q9HC16 whole entry, looked up): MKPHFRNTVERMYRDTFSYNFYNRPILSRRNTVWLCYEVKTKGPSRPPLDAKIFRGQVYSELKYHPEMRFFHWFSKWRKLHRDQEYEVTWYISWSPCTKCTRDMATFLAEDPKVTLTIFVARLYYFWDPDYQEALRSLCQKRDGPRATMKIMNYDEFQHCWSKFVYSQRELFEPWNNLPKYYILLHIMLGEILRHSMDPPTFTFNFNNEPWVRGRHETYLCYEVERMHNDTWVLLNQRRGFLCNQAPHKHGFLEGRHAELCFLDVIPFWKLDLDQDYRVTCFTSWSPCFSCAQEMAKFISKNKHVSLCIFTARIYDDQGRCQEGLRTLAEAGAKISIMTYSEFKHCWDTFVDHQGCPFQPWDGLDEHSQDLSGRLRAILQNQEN
M18AAP inhibitor: PfM18AAP inhibitors, malaria aminopeptidase, primary screen, biochemical, QFRET, recombinant enzyme; H-Glu-NHMec fluorogenic cleavage; 290,000 compounds, 1.2% hits; inhibition, % at 7.35 µM; AID 1822, 2009; M18 aspartyl aminopeptidase (Plasmodium falciparum 3D7);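 active = inhibition above the campaign mean inhibition over all tested compounds plus 3 SD, cut at about 28% in these data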;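 also: 0% = plate median of test compound wells and 100% = 2 mM ZnCl2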
PfGluPho inh: PfG6PD enzyme inhibitors, primary screen, biochemical, fluorescence intensity, uHTS; PfGluPho enzyme, NADPH resazurin-diaphorase fluorescence; inhibition, % at 20 µM; 350,000 compounds, 0.78% hits; AID 504690, 2011;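 active = inhibition reaching at least a set limit at 20 µM in the primary screen, cut at about 59% in these data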;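 also: 0% = DMSO wells with substrate and 100% = DMSO wells lacking glucose-6-phosphate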
PfG6PD confirm: PfG6PD inhibitors, hit retest, confirmation, biochemical, fluorescence intensity, single concentration | 2,400 compounds, 34% hits | inhibition, % at 20 µM | recombinant PfGluPho, NADPH-diaphorase-resazurin fluorescence | AID 504753, 2011 | shares compounds with PfGluPho inh;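 active = inhibition of at least 50% at 20 µM in any single replicate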;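 also: 0% = DMSO with substrate and 100% = DMSO lacking glucose-6-phosphate substrate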
Diaphorase 10uM: diaphorase inhibitors and chemical oxidizers, confirmation, counter-screen for P. falciparum G6PD inhibitor project, biochemical, fluorescence intensity, 10 µM NADPH; shares compounds with PfGluPho inh; diaphorase-coupled resazurin reduction, NADPH 10 uM; inhibition, % at 20 µM; 820 compounds, 39% hits; AID 504862, 2011;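 active = average inhibition reaching 50% or more with the compound at 20 µM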;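 also: resorufin red fluorescence formed as diaphorase reduces resazurin using NADPH; 0% = DMSO with enzyme and 100% = DMSO without enzyme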
Diaph ctr 30uM: diaphorase inhibitors and chemical oxidizers, confirmation, counter-screen for P. falciparum G6PD inhibitor project, biochemical, fluorescence intensity, 30 µM NADPH. 820 compounds, 29% hits. Diaphorase/resazurin coupled assay, resorufin fluorescence. inhibition, % at 20 µM. AID 504863, 2011. shares compounds with PfGluPho inh;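 active = inhibition averaging 50% or more, tested at 20 µM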;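 also: 0% = DMSO with enzyme and 100% = DMSO wells lacking diaphorase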
An asterisk follows results filed as active; . = no result shown. This is a sample that favours compounds with a hit; in the whole collection about 2.4% have one here.

SMILES	CR mimetic SO	APOBEC3A inh	APOBEC3G inh	M18AAP inhibitor	PfGluPho inh	PfG6PD confirm	others
O=C1COc2ccc(C(=O)COC(=O)c3ccccc3F)cc2N1	98	1	-6	.	1	.
NC(=O)c1nsc(C(=O)N(c2ccc3c(c2)OCCO3)C(C(=O)NCC2CCCO2)c2ccc(F)cc2)c1N (stereo unspecified)	104	-2	-5	3	9	.
CCCN1Cc2cc(OC)ccc2-c2ccccc2S1(=O)=O	127	2	1	.	-7	.
Oc1ccc(C=NNc2ccccn2)c(O)c1	.	.	.	.	61*	45
Cc1ccc(C(=O)Nc2nnc(S(=O)(=O)N3CCC(C)CC3)s2)cc1	87	1	6	-4	84*	50*	Diaphorase 10uM=33;Diaph ctr 30uM=38
COc1ccc(OCC(O)CN2CC(C)OC(C)C2)cc1 (stereo unspecified)	100	-4	3	-6	-8	.
Fc1cccc(/C=N/Nc2ccc(Cl)nn2)c1	95	-1	-2	9	-12	.
Cc1ccc(-n2c(SCC(=O)O)nc3c(sc(=S)n3-c3ccc(C)c(C)c3)c2=O)cc1	103	-3	-4	3	75*	31
CCOC(=O)c1ccc(-n2c(N)c(C(=O)NCC3CCCO3)sc2=S)cc1 (stereo unspecified)	114	-4	20	14	74*	53*	Diaphorase 10uM=11;Diaph ctr 30uM=12
COc1ccc(-n2c(=S)[nH]c3sc(-c4ccccc4)cc3c2=O)c(OC)c1	109	4	6	-7	-18	.
O=C(NCCc1ccccc1F)C1CCCN(c2nc3ccccc3s2)C1 (stereo unspecified)	110	-3	-4	-2	6	.
Clc1ccc2[nH]cc(-c3nnnn3-c3ccccc3)c2c1	106	2	2	7	96*	36
CC(C(=O)NCC(=O)Nc1ccc(F)c(F)c1F)N1CCN(c2ccc(O)cc2)CC1 (stereo unspecified)	114	-3	13	.	70*	43
O=C(CSc1nnc(SCc2ccccc2Cl)s1)N/N=C/c1c[nH]c2ccccc12	110	-5	-7	5	89*	37
Cn1nc(C(F)(F)F)c2cc(NC(=O)OCc3ccc(F)cc3)sc21	95	-1	-4	-1	59*	4
Cc1ccc(NC2Sc3ccccc3NC2=O)cc1Cl (stereo unspecified)	109	1	-7	5	82*	-6
Cc1cc(OC(C)C(=O)N2CCN(c3ccc(F)cc3)CC2)c2c(C)cc(=O)oc2c1 (stereo unspecified)	104	-3	-8	-1	-20	.
COc1ccc(CNc2nc(SC)n[nH]2)cc1OC	112	0	-2	-2	2	.
O=S(=O)(c1ccc(=S)[nH]c1)N1CCCC1	96	-5	36	.	60*	41
C[C@@H]1CN([C@@H](C)CO)S(=O)(=O)c2ccc(Br)cc2O[C@@H]1CN(C)C(=O)C1CC1	.	.	.	.	-7	.
CCOC(=O)c1cnc2c(OC)cccc2c1Nc1ccc2c(c1)OCCO2	57*	-3	-8	4	68*	29
CCn1c(C)nc2cc(C(=O)NNC(=S)Nc3ccccc3OC)ccc21	114	-4	-3	3	-9	.
CC(SC1=NCCN1S(=O)(=O)c1ccccc1)c1ccccc1 (stereo unspecified)	104	-4	-5	2	62*	24
Clc1ss/c(=N\c2ccccn2)c1Cl	124	-2	2	-5	64*	-6
CN(Cc1ccco1)S(=O)(=O)c1nnc(NC(=O)c2cccc(Cl)c2)s1	119	3	3	-3	86*	44
SMILES	CR mimetic SO	APOBEC3A inh	APOBEC3G inh	M18AAP inhibitor	PfGluPho inh	PfG6PD confirm	others
CCOc1ccc(-n2cc(-c3ccc(OC)c(OC)c3)[nH]c2=S)cc1	95	-4	1	25	66*	30
CCOC(=O)c1c(NC(=O)C2CCCO2)sc(C)c1C (stereo unspecified)	89	0	-4	-7	7	.
CCOC(=O)c1cnc2ccc(Br)cc2c1NCCO	87	2	-1	-1	65*	16
O=C(Nc1ncc([N+](=O)[O-])s1)c1ccc2c(c1)OCO2	83	2	-2	16	126*	87*	Diaphorase 10uM=83*;Diaph ctr 30uM=78*
Cc1cc2[nH]c3c4ccccc4nc(C)c3c2cc1C	.	.	.	.	75*	8
COc1ccc(C2CC(=O)Oc3cc(C)c(Cl)c(C)c32)cc1 (stereo unspecified)	107	1	3	.	15	.
O=C(NC1CC1(c1ccccc1)c1ccccc1)c1ccccc1 (stereo unspecified)	.	.	.	.	77*	36
Cc1ccc(NC(=O)C(c2ccccc2)c2ccccc2)c(O)c1	104	-5	-9	2	-20	.
Cn1c2ccccc2c2ccc3c(c21)C(=O)C=CC3=O	.	.	.	.	81*	53*	Diaphorase 10uM=-40;Diaph ctr 30uM=-7
CC(NCc1ccc([N+](=O)[O-])cc1)C1COc2ccccc2O1 (stereo unspecified)	99	-3	-10	-5	12	.
O=C(CCCCCNC(=S)Nc1ccccc1)C[N+](=O)[O-]	103	-1	-3	-3	-19	.
CC(C)(C)c1ccc(-c2cn(-c3ccc(Br)cc3)c3[n+]2CCCS3)cc1	.	.	.	5	15	.
COc1ccccc1S(=O)(=O)N(C)C[C@H]1Oc2cc(C#CCC3CCCC3)ccc2S(=O)(=O)N([C@H](C)CO)C[C@H]1C	.	.	.	.	50	.
CCn1c(=O)n(CC)c2cc(S(=O)(=O)N3CCc4ccccc43)ccc21	109	-5	4	2	78*	44
C[C@H](CO)N1C[C@H](C)[C@@H](CN(C)C(=O)C2CCOCC2)Oc2ncc(Br)cc2C1=O	.	.	.	.	16	.
COc1ccc(-c2nn(-c3ccccc3)cc2C(=O)NC2CCCCC2C)cc1 (stereo unspecified)	101	3	-9	.	-8	.
COc1cc(/C=C/C(=O)OCC(=O)Nc2c(C)n(C)n(-c3ccccc3)c2=O)cc(OC)c1OC	115	-6	-8	.	11	.
COCCSc1nnc(NC(=O)CCS(=O)(=O)c2ccccc2)s1	97	-5	-5	-3	5	.

Compound activity: PubChem BioAssay, several laboratories
